Screening results: PubChem, National Center for Advancing Translational Sciences (NCATS)
TGFb SMAD3 inh: blocks TGF-b signaling. HepG2 CAGA-GFP TGF-b/SMAD3 reporter, GFP fluorescence, 18 h; TGF-beta stimulated, 500 pg/mL final. AID 588855. actives 1.2% (n = 410,000). Potency, µM (titrated, usually from 46.1 µM), actives largely listed as inhibitors; also: nearly all actives have a fitted effect of over 65% in size
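Cell-based qHTS in HEPG2 carrying a CAGA-GFP Smad reporter; compounds added before 500 pg/mL final TGF-beta, 18 h incubation at 37 degrees C, GFP fluorescence quantified per cell by imaging cytometry.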
HepG2 tox: HepG2 cytotoxicity, counter-screen for TGF-b inhibitors. HepG2 CAGA-GFP viability, ATP luminescence, 18 h. Potency, µM (titrated, usually from 46.1 µM), usual class: cytotoxic. actives 0.76% (n = 410,000). AID 588856
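CellTiter-Glo luminescence gave cytotoxicity after 18 hours at 37 degrees C. The cells were HepG2 CAGA-GFP in 1% FBS DMEM, stimulated with 500 pg/mL TGF-beta after compound addition. %Activity was normalised to no-cell wells (complete cell-killing) and DMSO (no toxicity), and curves were fitted and classified.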
HT1080 IDH1KD tx: kills HT-1080 cells with IDH1 knockdown. HT-1080 IDH1 knockdown viability, ATP luminescence, 48 h. Potency, µM (highest dose often 46.1 µM), usual class: cytotoxic. actives 2% (n = 360,000). AID 686971
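Assay cells: HT-1080 with IDH1 knockdown, 750 per well, RPMI/5% FBS. Exposure: 48 h at 37 °C following 2 h pre-incubation. Read: CellTiter-Glo luminescence; fitted concentration-response, curve class assigned.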
IL1B secr inh: inhibitors of inflammasome signaling (IL-1 beta secretion); THP-1 LPS/ATP IL-1B secretion, AlphaLISA, 16 h; active compounds read low; activity change, % at 57.5 µM; actives 4.7% (n = 360,000); AID 743279; in the data active = activity change below about -50%; inconclusive = mostly about -30% to -49%
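THP-1 cells pretreated 1 hr with compounds (up to 57.5 uM final), then stimulated with LPS (250 ng/mL final) plus ATP (1.25 mM final); secreted IL-1B measured by AlphaLISA after 16 hr, decreased signal indicating inhibition.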
HT1080NT lethal: kills 2HG-producing HT-1080-NT fibrosarcoma cells. Potency, µM (titrated, usually from 46.1 µM), actives largely listed as cytotoxic. AID 686970. actives 1.6% (n = 360,000). HT-1080-NT fibrosarcoma viability, CellTiter-Glo ATP luminescence, 48 h;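 also: NT is the 2HG producing partner of a matched IDH1 knockdown line; nearly all actives have a fitted effect of over 55% in size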
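A 48-hour cytotoxicity screen used HT-1080-NT cells plated 2 hours before compound delivery. ATP-based CellTiter-Glo luminescence measured viability, normalized to DMSO and no-cell controls.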
Giardia killer: kills Giardia lamblia; AID 540267; activity change, % at 7.66 µM, hits read low; actives 0.15% (n = 340,000); Giardia lamblia trophozoite viability; in the data active = activity change below about -80%; inconclusive = between about -30% and that limit;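 also: parasites exposed to compound for two days anaerobically before the ATP read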
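Each well holds 100 Giardia trophozoites and compound. After two days (48 hrs) at 37 deg C in anaerobic conditions, ATP is quantified by luminescence.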
Each line names hits and unclear results; the compound was inactive in the other large screens. Most compounds without a hit are left out; they make up all but 6.5% or so of the library. Unless noted, calls follow the shape of the dose curve; as a rule, active = well fitted curve in the direction sought with a large enough effect; inconclusive = small, poorly fitted or top-dose-only effect, or another doubt; inactive = no such curve, though single readings can be large; an effect the other way counts as inactive or inconclusive.

S=C(Nc1ccc(Oc2ccccc2)cc1)NC1CCCC1	none
c1cncc(Nc2nc(-c3cccnc3)cs2)c1	none
CCC(=O)N(CCN1CCOCC1)Cc1cc2cc3c(cc2nc1Cl)OCO3	none
CC1(C)Cc2ccccc2C(COc2ccccc2)=N1	IL1B secr inh -73
O=C(Nc1ccc(Oc2cccnc2)cc1)C1CCN(Cc2ccccc2)CC1	none
CN(C)c1ccc(-c2cc(NC=O)c3ncc(-c4ccc(F)c(Cl)c4)n3c2)cc1	HT1080 IDH1KD tx inconclusive, IL1B secr inh inconclusive, HT1080NT lethal inconclusive (no result: Giardia killer)
CC(C)OCCCn1c(=O)c2ccccc2n2c(CCC(=O)NC3CCN(Cc4ccccc4)CC3)nnc12	IL1B secr inh -51
CC1C(=O)N(Cc2cn(CCC3OCCCO3)nn2)CCS(=O)(=O)N1Cc1ccc(-c2ccc(Cl)c(Cl)c2)cc1 (stereo not given)	TGFb SMAD3 inh inconclusive, HT1080 IDH1KD tx 21µM, HT1080NT lethal inconclusive (no result: Giardia killer)
COC(=O)C1=C(C)N(Cc2ccco2)C(=O)/C1=C\c1ccc([N+](=O)[O-])cc1	TGFb SMAD3 inh inconclusive, HT1080 IDH1KD tx inconclusive, IL1B secr inh -102, HT1080NT lethal inconclusive
Cc1ccc(C(=O)/C=C/C(=O)c2ccc(C)cc2)cc1	HT1080 IDH1KD tx 11.6µM, IL1B secr inh -71.3
Cc1ccc(NC(=O)CN2CCC(NC(=O)C3CCCCC3)CC2)c(Br)c1	none
Fc1ccc2c(c1)C(c1ccc(N3CCOCC3)cc1)=NNC(c1cccs1)=N2	IL1B secr inh -51
COc1ccc(NC(=O)Cn2cnc3ccccc3c2=O)cc1OC	none
Cc1cc(C)n(C)c(=O)c1C#N	none
COC(=O)c1cc(C(=O)N2CCN(c3cccc(Cl)c3)CC2)cc([N+](=O)[O-])c1	HT1080 IDH1KD tx 0.46µM, HT1080NT lethal 0.52µM
CCN1C(=O)[C@H]2[C@@H](c3ccc(-c4ccc(F)cc4)c(OC)c3)N3CCCC[C@@]3(C(=O)OC)[C@H]2C1=O	TGFb SMAD3 inh inconclusive, IL1B secr inh -74
Cc1c(C(=O)OCC2CCCO2)[nH]c2c1C(=O)CC(c1ccco1)C2 (stereo not given)	HT1080 IDH1KD tx 2.9µM, HT1080NT lethal inconclusive
CCOc1ccccc1Nc1nc(-c2cccnc2)cs1	IL1B secr inh -59
CCCCOc1ccc(C2C(C(=O)c3cccs3)=C(O)C(=O)N2CCN2CCOCC2)cc1 (stereo not given)	none
CSc1nc(C2CC2)cc(-c2cccs2)c1C#N	TGFb SMAD3 inh 5.6µM, HT1080 IDH1KD tx inconclusive, IL1B secr inh inconclusive, HT1080NT lethal 32µM
COc1ccc(-n2nc3c(N4CCCC(C(=O)NCCc5ccccc5C)C4)nnc(C)c3c2C)cc1 (stereo not given)	TGFb SMAD3 inh inconclusive (no result: HT1080 IDH1KD tx, IL1B secr inh, HT1080NT lethal, Giardia killer)
COC(=O)c1cc(Cl)c(NC(=O)c2ccc(C(C)(C)C)cc2)cc1OC	HT1080 IDH1KD tx 11µM, HT1080NT lethal inconclusive
CCc1nc(Nc2cccc(OC)c2)c2oc3ccccc3c2n1	none
CN(C)S(=O)(=O)c1ccc(NC(=O)CN2CCCCCC2)cc1	none
CCN(CC)CCN(C)Cc1nc(C(c2ccccc2)c2ccccc2)no1	IL1B secr inh -64
O=C1NC[C@@H](CCCCN2C[C@H](Cc3ccccc3)N(CCC3CCCCC3)C(=O)C2=O)N(CCc2ccc(O)cc2)C1=O	IL1B secr inh -59 (no result: TGFb SMAD3 inh, HepG2 tox, Giardia killer)
Cn1ccnc1C(=O)c1cc(SCC(=O)NC2CC2)nc2ccccc12	none
O=c1oc2cc(Oc3c([N+](=O)[O-])cc(C(F)(F)F)cc3[N+](=O)[O-])ccc2c2c1CCCC2	TGFb SMAD3 inh inconclusive, IL1B secr inh -82, HT1080NT lethal inconclusive
CCCc1nc2oc3c(NCCOCCO)ncnc3c2c2c1COC(C)(C)C2	none
Cc1cc(OCCN2CCC(Cc3ccccc3)CC2)ccc1[N+](=O)[O-]	TGFb SMAD3 inh inconclusive, HT1080 IDH1KD tx inconclusive, IL1B secr inh -74.2, HT1080NT lethal inconclusive
CC(=O)N1c2ccccc2C(CBr)=CC1(C)C	none
CC(C)c1ccc(NC(=O)Nc2nc(C(C)N)cs2)cc1 (stereo not given)	TGFb SMAD3 inh 18µM, HT1080 IDH1KD tx 21µM, IL1B secr inh inconclusive, HT1080NT lethal inconclusive (no result: Giardia killer)
CCN(CC)C(=O)C(C)OC(=O)COc1ccc(Cl)cc1Cl (stereo not given)	none
O=C(CCl)N1c2ccccc2OCC1c1ccccc1 (stereo not given)	IL1B secr inh -94
O=C(N/N=C/c1ccccn1)c1ccc([N+](=O)[O-])cc1	TGFb SMAD3 inh inconclusive
C(=N\Nc1nc2ccccc2s1)/c1ccccn1	TGFb SMAD3 inh 3.5µM, HepG2 tox 6.3µM, HT1080 IDH1KD tx 6.5µM, IL1B secr inh -95, HT1080NT lethal inconclusive, Giardia killer inconclusive
COc1ccc(C(=O)/C=C/c2ccc(O)cc2)c(O)c1CC=C(C)C	TGFb SMAD3 inh inconclusive, HT1080 IDH1KD tx 23µM, IL1B secr inh -72, HT1080NT lethal inconclusive
COc1ccc(NC(=O)c2ccc(NC(=O)CSc3nccc(=O)[nH]3)cc2)cc1	none
Cc1cc([N+](=O)[O-])nn1Cc1ccc(C(=O)N/N=C/c2ccc(O)cc2O)cc1	TGFb SMAD3 inh inconclusive, HT1080 IDH1KD tx 2.1µM, HT1080NT lethal inconclusive
O=C1c2sc3nc4n(c(=O)c3c2CCC1Br)CCCCC4 (stereo not given)	IL1B secr inh -93
CCc1cc(SC#N)cc(C)c1NC(=O)CCl	TGFb SMAD3 inh 7.1µM, HT1080 IDH1KD tx inconclusive, IL1B secr inh -101, HT1080NT lethal inconclusive
O=C(Nc1cccc(Cl)c1)N1CCN2C(=O)c3ccccc3C12c1ccccc1 (stereo not given)	TGFb SMAD3 inh inconclusive, HT1080 IDH1KD tx inconclusive, IL1B secr inh -58, HT1080NT lethal inconclusive
CCNC(=O)C1(C)CCCN(Cc2cccc3ccccc23)C1 (stereo not given)	none (no result: Giardia killer)
COc1ccccc1OCC(=O)N/N=C/C=C/c1ccc([N+](=O)[O-])o1	TGFb SMAD3 inh 10µM, HT1080 IDH1KD tx inconclusive, IL1B secr inh -100, Giardia killer inconclusive
Cc1ccc(-c2c[n+](CC(=O)c3cccs3)c3n2CCC3)cc1	TGFb SMAD3 inh inconclusive, IL1B secr inh inconclusive
O=C(Nc1ccc(Br)cc1)c1cc(-c2ccncc2)nc2ccccc12	TGFb SMAD3 inh inconclusive, HT1080 IDH1KD tx 8.2µM, HT1080NT lethal 6.5µM
O=S1(=O)N[C@H](Cc2ccccc2)COc2cc(N3CCSCC3)ccc21	none (no result: TGFb SMAD3 inh, HepG2 tox, Giardia killer)
O=C(O)c1ccc(N/N=C/C2=C(N3CCOCC3)C(=C\c3ccccc3)/CC2)cc1	TGFb SMAD3 inh inconclusive, HT1080 IDH1KD tx 14.6µM, HT1080NT lethal 14.6µM
Cc1ccc(S(=O)(=O)CCC(=O)N(CCN2CCOCC2)c2nc3ccccc3s2)cc1	none
N#Cc1c(N)c(C#N)c(-c2ccc3c(c2)OCO3)c2c1CCCC2	none
COc1ccc(C(CNC(=O)COc2ccc(-c3ccccc3)cc2)N2CCOCC2)cc1 (stereo not given)	HT1080 IDH1KD tx inconclusive, IL1B secr inh -61
CC(=O)C1=C(C)NC(SCc2ccc(C#N)cc2)=C(C#N)C1c1ccco1 (stereo not given)	none
Cc1ccc2c(CSc3nncn3C)cc(=O)oc2c1C	HepG2 tox 10µM
